# Measurements as given in PubChem BioAssay (NCI).
# The panel holds about 79,000 compounds, 15% with a hit somewhere; the sample as a whole holds those more often. Unmarked numbers belong to inactive results. Active and inactive are the calls of the source. Rule as the data show it: active = growth inhibition above about 70%; inactive = the rest.
# Legend:
# [1] = NCI Yeast Anticancer Drug Screen. Data for the rad50 strain (AID 155);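 also: 0% = growth of vehicle-only cultures of the same strain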; conditions: S. cerevisiae rad50 strain growth inhibition, stronger effect = higher value
# How it was run: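 Yeast carrying a defined DNA repair defect were exposed to test compounds, and growth was compared with vehicle-treated controls to give percent inhibition.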
# [2] = NCI Yeast Anticancer Drug Screen. Data for the mec2-1 strain (AID 157); conditions: S. cerevisiae mec2-1 strain, stronger effect = higher value
# How it was run: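 Using mec2-1 yeast: add compound, measure growth, express inhibition versus vehicle-treated cultures.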
# [3] = NCI Yeast Anticancer Drug Screen. Data for the sgs1 mgt1 strain (AID 161);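 also: 0% = growth of cultures given vehicle only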; conditions: S. cerevisiae sgs1 mgt1 strain, stronger effect = higher value
# How it was run: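 Growth of a repair-deficient yeast mutant was monitored after compound treatment and expressed as inhibition relative to vehicle-treated cultures.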
# [4] = NCI Yeast Anticancer Drug Screen. Data for the cln2 rad14 strain (AID 165);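 also: 0% = growth equal to vehicle treated cultures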; conditions: S. cerevisiae cln2 rad14 strain, stronger effect = higher value
# How it was run: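 Yeast strain cln2 rad14, bearing defects in cell cycle control and DNA repair, serves as the test system; values reflect growth inhibition compared with vehicle.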
# [5] = NCI Yeast Anticancer Drug Screen. Data for the bub3 strain (AID 167); conditions: S. cerevisiae bub3 mutant strain, stronger effect = higher value
# How it was run: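 Compounds were applied to a genetically altered yeast strain carrying a cell-cycle control defect. Growth inhibition was scored against vehicle-treated controls.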
# [6] = NCI Yeast Anticancer Drug Screen. Data for the mlh1 rad18 strain (AID 175); conditions: S. cerevisiae mlh1 rad18 strain growth inhibition, stronger effect = higher value
# How it was run: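 Steps: expose repair-defective yeast to compound; measure growth; express inhibition against vehicle-treated controls.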
# [7] = at 5.0 µM (retest, dose inferred, filed as 0.5)
# [8] = at 50.0 µM (retest, dose inferred, filed as 5.0)
Structure (SMILES),"growth inhibition [1, 7]","growth inhibition [1, 8]",growth inhibition ([1]; at 50.0 µM),"growth inhibition [2, 7]","growth inhibition [2, 8]",growth inhibition ([2]; at 50.0 µM),"growth inhibition [3, 7]","growth inhibition [3, 8]",growth inhibition ([3]; at 50.0 µM),"growth inhibition [4, 7]","growth inhibition [4, 8]",growth inhibition ([4]; at 50.0 µM),"growth inhibition [5, 7]","growth inhibition [5, 8]",growth inhibition ([5]; at 50.0 µM),"growth inhibition [6, 7]","growth inhibition [6, 8]",growth inhibition ([6]; at 50.0 µM)
CC(C)(C)c1ccc(O)c(C2CCCCC2)c1,5%,99% (active),99.3% (active),-3%,100% (active),99.7% (active),-1%,99% (active),99.5% (active),-3%,99% (active),99.5% (active),2%,99% (active),96.4% (active),-1%,100% (active),99% (active)
CCN(CC)C(=S)N/N=C/c1cc([N+](=O)[O-])ccc1O,-21%,63%,37%,15%,88% (active),79.8% (active),36%,87% (active),54.4%,-3%,66%,59%,16%,76% (active),56.5%,12%,80% (active),14.8%
CC(C(O)c1ccccc1)[N+](=O)[O-] (stereo unspecified),67%,96% (active),97% (active),8%,41%,29.2%,6%,53%,55.1%,3%,63%,28.1%,1%,78% (active),39.6%,7%,74% (active),38.5%
O=C(O)/C(Cl)=C(\Cl)C(=O)Nc1cccc(C(F)(F)F)c1,65%,99% (active),99.5% (active),56%,100% (active),99.7% (active),68%,100% (active),99.7% (active),43%,99% (active),99.3% (active),88% (active),99% (active),99.6% (active),49%,99% (active),99.5% (active)
CC(=O)NC1=C(Oc2ccccc2)C(=O)c2ccccc2C1=O,94% (active),99% (active),99.2% (active),98% (active),100% (active),97.8% (active),88% (active),100% (active),99.1% (active),89% (active),100% (active),70% (active),98% (active),100% (active),94.5% (active),96% (active),99% (active),99.1% (active)
COc1ccc2c(c1)CC[C@@H]1[C@@H]2CC[C@]2(C)/C(=N/OCCN3CCCCC3)CC[C@@H]12,60%,97% (active),76.3% (active),56%,98% (active),71.2% (active),33%,97% (active),86.8% (active),20%,96% (active),78.7% (active),33%,98% (active),79.8% (active),80% (active),98% (active),83% (active)
COc1ccc(Cc2ccc(N)cc2)cc1,-149%,78% (active),92.2% (active),-52%,68%,86.7% (active),-68%,85% (active),89.5% (active),-61%,91% (active),87.8% (active),-66%,76% (active),91.1% (active),-132%,86% (active),96.8% (active)
C=C/C=C/CC=C,-151%,38%,34.2%,-48%,-41%,1.2%,-62%,-38%,6.6%,-45%,-50%,85.3% (active),-60%,-46%,21.4%,-120%,-90%,59.9%
Nc1nc2c(ccc3ccccc32)s1,-3%,36%,66%,-17%,37%,50.6%,6%,54%,67.5%,14%,33%,61.2%,-22%,52%,56.9%,1%,72% (active),57.6%
Cc1cc(I)cc(I)c1O,8%,55%,75.5% (active),2%,34%,80.7% (active),7%,33%,55.3%,4%,4%,-7.85%,1%,33%,67.3%,10%,62%,86.3% (active)
Nc1ccc(Sc2c3ccccc3nc3ccccc23)cc1,19%,59%,80.8% (active),16%,34%,63.3%,22%,98% (active),87.2% (active),19%,96% (active),71.8% (active),24%,98% (active),85% (active),18%,48%,60.1%
O=C(O)C(c1ccc(Cl)cc1)c1ccc(Cl)cc1,10%,98% (active),95.3% (active),9%,98% (active),95.5% (active),7%,99% (active),91.9% (active),6%,97% (active),92.5% (active),9%,99% (active),97.4% (active),13%,96% (active),95.8% (active)
